The list is not random: actives were taken first. Their share in the collection is about 3.4%.
TEAD-YAP block = TEAD-YAP interaction inhibition. inhibition, % at 9.12 µM. 640,000 tested, 1.4% active. HEK-TIYL cells, TEAD-Gal4/YAP UAS-luciferase luminescence; in the data active means inhibition above about 32%;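 further: 0% = median of test compound wells and 100% = reference inhibitor wells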
GPR151 ag = human GPR151 activation; activation, % at 11.2 µM; PathHunter beta-arrestin GPR151 cells, luminescence; Q8TDV0; 650,000 tested, 1% active; AID 1508602; in the data active means activation above about 4.9%;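 further: 0% = median of compound wells and 100% = cells with positive control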
FBW7 activator = human FBW7 E3 ligase activation, primary screen. 650,000 tested, 0.13% active. normalized activity (activation), % at 26.1 µM. AlphaScreen FBW7–phospho-cyclin E peptide binding, activator screen; in the data active means normalized activity above about 1.9%;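 further: purified mutant Fbw7 with reduced substrate affinity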
Target sequence (Q969H0 whole entry, looked up): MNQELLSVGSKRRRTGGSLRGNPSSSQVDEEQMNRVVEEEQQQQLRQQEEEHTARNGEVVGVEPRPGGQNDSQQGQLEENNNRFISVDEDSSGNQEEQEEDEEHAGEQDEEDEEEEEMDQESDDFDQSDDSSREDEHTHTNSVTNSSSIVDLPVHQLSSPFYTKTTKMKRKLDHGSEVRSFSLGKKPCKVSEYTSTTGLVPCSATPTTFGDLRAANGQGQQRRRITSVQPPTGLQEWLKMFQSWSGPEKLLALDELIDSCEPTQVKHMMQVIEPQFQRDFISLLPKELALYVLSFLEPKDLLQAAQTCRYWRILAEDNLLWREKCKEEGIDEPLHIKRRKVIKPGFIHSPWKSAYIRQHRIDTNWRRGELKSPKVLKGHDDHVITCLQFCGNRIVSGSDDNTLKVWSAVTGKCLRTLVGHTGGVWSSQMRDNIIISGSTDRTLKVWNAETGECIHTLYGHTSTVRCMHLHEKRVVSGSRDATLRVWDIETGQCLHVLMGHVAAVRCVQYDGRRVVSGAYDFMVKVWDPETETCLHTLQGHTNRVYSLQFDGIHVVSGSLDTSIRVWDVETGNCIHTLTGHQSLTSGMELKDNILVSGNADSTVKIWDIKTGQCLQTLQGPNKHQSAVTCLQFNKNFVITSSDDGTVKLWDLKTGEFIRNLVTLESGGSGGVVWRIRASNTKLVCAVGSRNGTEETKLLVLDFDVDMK
MITF inh = inhibitors of human MITF; O75030; 650,000 tested, 0.91% active; AlphaScreen MITF homodimerization, bead proximity signal; AID 1259374; inhibition, % at 2.6 µM; in the data active means inhibition above about 50%;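 further: 0% = vehicle wells with protein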
An asterisk follows results filed as active.

SMILES | TEAD-YAP block | GPR151 ag | FBW7 activator | MITF inh
COC(=O)c1ccc(NC(=O)Cc2ccc(Br)cc2)cc1 | -20 | -1 | 0 | 19
CCc1ccc(C2=CC(c3cc(OC)c(OC)c(OC)c3)n3nnnc3N2)cc1 (centres undefined) | 56* | 1 | 0 | 6
CCOC(=O)N1CCc2c(sc(NCc3ccc(OC)c(OC)c3OC)c2C(=O)Nc2cc(OC)ccc2OC)C1 | -1 | 0 | 0 | 12
Cc1ccccc1NC(=O)N1CCN(c2ccc(Nc3ccncc3)nn2)CC1 | -3 | -1 | 0 | 9
COc1ccccc1OCC(=O)Nc1ccccc1C(=O)O | -57 | -4 | 0 | -7
O=C(NCc1ccccc1)C(c1ccccc1)N(Cc1cccs1)C(=O)c1cnccn1 (centres undefined) | 34* | -1 | 0 | 3
CC1=C(C#N)C(=O)NC(=O)/C1=C\c1ccc(-c2ccc(S(=O)(=O)O)cc2)o1 | -1 | 0 | -1 | 59*
COc1ccc(Cc2nnc(Nc3cccc(C)c3)[nH]c2=O)cc1 | 7 | 4 | 0 | 5
Cc1cc(=O)n2[nH]c(NCc3ccc(OCc4ccccc4)cc3)nc2n1 | -3 | -1 | 0 | 11
O=C(O)c1ccc(CNCc2cccc(Br)c2)s1 | -5 | -1 | 0 | -3
Cc1ccc(C(=O)c2cccc(N)c2)cc1C | 57* | -1 | 1 | 8
CN(C)CCCNc1ncnc2sc3c(c12)CCCC3 | -7 | 2 | 0 | -22
COc1ccccc1C(=O)Nc1nc2ccc3sc(C)nc3c2s1 | 52* | -2 | 0 | -19
Cn1c(SCC(=O)c2ccc3c(c2)OCCO3)nnc1-c1ccccc1N | -3 | 0 | 0 | -2
COc1ccc(/C=N\Nc2nc3ccccc3s2)cc1 | 42* | -2 | 0 | -3
O=C(Nc1ccc2c(c1)OCCO2)c1ccccc1F | 41* | -7 | 0 | 8
CCOC(=O)c1c(NC(=O)/C(C#N)=C/c2cccnc2)sc2c1CCCC2 | 4 | 3 | 0 | -5
CCN1C(=O)CC(C(=O)OC)C12CCN(Cc1cc(C)c(OC)cc1C)CC2 (centres undefined) | -25 | -1 | 0 | 13
CSc1ccc(C2Nc3ccc(C(=O)c4ccccc4)cc3NC3=C2C(=O)CCC3)cc1 (centres undefined) | 43* | 0 | 0 | -12
COc1ccc(CCNc2nc(Nc3ccncc3)nc3nc[nH]c23)cc1 | 44* | 0 | 0 | 2
COc1cccc(C(=O)N2CCN(Cc3ccc4ccccc4c3)CC2)c1 | 9 | -1 | 0 | 7
O=C(CN1CCN(C/C=C/c2ccccc2)CC1)NCCCc1ccccc1 | 1 | -1 | 0 | 1
CCCCc1ccc(-c2nc(Nc3ccc(C(F)(F)F)cc3)c3ccccc3n2)cc1 | 38* | 0 | 0 | -8
COc1cccc(-c2nc3cc(N)ccc3o2)c1 | 49* | -8 | 0 | 7
O=C1CCCN1CCn1cnc2c(NCc3nc4ccccc4[nH]3)nc(Nc3ccncn3)nc21 | -9 | 0 | 0 | 6
SMILES | TEAD-YAP block | GPR151 ag | FBW7 activator | MITF inh
Cc1sc2nc(C3CCCN(C(=O)Cc4ccc(F)cc4)C3)[nH]c(=O)c2c1C (centres undefined) | -6 | 0 | 0 | 4
O=c1c2ccccc2ncn1Cc1ccccc1Cn1cnc2ccccc2c1=O | 6 | 0 | 0 | 12
COc1ccc(NC(=O)c2c(F)cccc2F)cc1OC | -9 | 1 | 0 | -7
O=C(Nc1nc2ccccc2[nH]1)c1ccc(F)cc1 | 43* | -8 | 0 | 7
CCOCCOC(=O)C1=C(C)NC2=C(C(=O)CC(c3ccc(Cl)cc3)C2)C1c1ccc(O)cc1 (centres undefined) | 6 | -1 | 0 | 17
COc1ccc(C2C(C(C)=O)=C(C)N=c3s/c(=C/c4ccc(OC)cc4OC)c(=O)n32)cc1 (centres undefined) | 6 | 0 | 0 | 0
Cc1cc(O)c(NC(=O)c2cc([N+](=O)[O-])ccc2Cl)cc1C | 43* | -1 | 1 | 6
Cc1ccc(-n2nc3c(c2NC(=O)c2cc([N+](=O)[O-])ccc2Cl)CS(=O)(=O)C3)c(C)c1 | 70* | -1 | 0 | 6
CCOC(=O)c1nn(-c2ccccc2)c(=O)c2c(NC(=O)CCl)scc12 | 4 | 0 | 0 | 21
Cc1ccc(C)c(N2CCN(C(=O)c3ccc(S(=O)(=O)c4ccc(F)cc4)c([N+](=O)[O-])c3)CC2)c1 | 44* | 0 | 0 | 15
CC(=O)c1ccc(N2C(=O)CC(NC3CCCCC3)C2=O)cc1 (centres undefined) | 7 | -1 | 1 | 18
COc1ccc(C2CC(c3cccs3)=NN2C(=O)CSc2nnc(CNC(=O)c3cccc(F)c3)n2-c2ccccc2)cc1 (centres undefined) | -2 | -1 | 0 | -8
CCOC(=O)c1sc(NC(=O)c2cccc3ccccc23)nc1C | 42* | 4 | 0 | -10
O=C(NCCc1ccccc1)N1CCC(c2nnc(C3CC3)s2)CC1 | -11 | 2 | 2.6* | -7
O=C(/C=C/c1cccc([N+](=O)[O-])c1)Oc1ccc2c(c1)oc(=O)c1ccccc12 | 3 | 1 | 0 | 20
O=C(O)/C=C/C(=O)Nc1ccc(Sc2ccc([N+](=O)[O-])cc2)cc1 | -7 | 3 | 0 | 0
O=C(c1cccc(F)c1)N1CCC(Cn2cnc3ccccc32)CC1 | 4 | 2 | 0 | 50
O=C(Nc1nccs1)c1cn(-c2ccccc2)nc1-c1cccnc1 | 38* | 2 | 0 | -2
CCC(=O)Nc1cccc(NC(=O)CSc2nnnn2-c2ccccc2)c1 | 8 | -1 | 0 | 5
O=C(N/N=C/c1cccc(O)c1)c1ccc(F)cc1 | 35* | -1 | 0 | 8
c1ccc2[nH]c(-c3cc(-c4cc(-c5nc6ccccc6[nH]5)c5ccccc5n4)nc4ccccc34)nc2c1 | 82* | -10 | 0 | 11
O=C(COc1ccccc1)NC(c1ccccc1)c1cc(Cl)c2cccnc2c1O (centres undefined) | -5 | -1 | 0 | 0
Cc1cccc(N2CCN(C(=O)c3ccc4c(c3)NC(=O)CS4)CC2C)c1 (centres undefined) | 60* | 0 | 1 | 16
CCOC(=O)C1=C(C)N=c2s/c(=C\c3ccc(-c4ccc([N+](=O)[O-])cc4)o3)c(=O)n2C1c1ccc(Cl)cc1 (centres undefined) | -4 | -1 | 0 | 6
CCC(=O)Oc1ccc(C(=O)Nc2ccc(N(C)C)cc2)cc1 | 38* | -1 | 0 | -9
SMILES | TEAD-YAP block | GPR151 ag | FBW7 activator | MITF inh
CCCCCN1C=CC(=C2C(=O)c3ccccc3C2=O)C=C1 | 95* | -8 | 2 | 14
CC(C)C(NS(=O)(=O)c1ccc(I)cc1)C(N)=O (centres undefined) | 5 | 0 | 0 | -1
Cc1ccc(-n2ncc3c(NC4CCCC4)ncnc32)cc1 | 37* | -1 | 0 | -8
CCN(CC)CCCn1c(-c2ccc(Br)cc2)cn2c3ccccc3nc12 | -3 | 2 | 2.2* | 20
O=C(NCCc1ccccc1)C1C2C3CCC(C3)C12 (centres undefined) | 58* | -4 | 0 | -5
COC(=O)c1ccccc1NC(=O)CCOc1ccc(OC)cc1 | 33* | -1 | 0 | -2
CCOc1ccc(C2Oc3ccc(Br)cc3C=C2[N+](=O)[O-])cc1OCC (centres undefined) | 41* | -1 | 0 | 29

Assay outcomes deposited in PubChem BioAssay by The Scripps Research Institute Molecular Screening Center.
